Records with an inconclusive call do not appear. The source made the active and inactive calls. Calls come from the whole dose curve; as a rule, active = well fitted inhibition curve with a large enough effect; inconclusive = small, poorly fitted or top-dose-only effect; inactive = flat fitted curve, though single readings scatter.

This note sets out measurements from PubChem BioAssay (NCATS).

Holding throughout (assay): qHTS profiling for inhibitors of Plasmodium falciparum proliferation (AID 504749); note: nearly all actives have a fitted effect of over 60% in size
Common to all, as to details: P. falciparum in erythrocytes, SYBR Green DNA, 72 h; series mostly up to 28.7 µM

Assay [1] has as its system FAB9. A digest of the protocol: (§1)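 Infected RBCs, 0.3% parasitemia/2.5% Hct final; cpd 72 h, 37 C, 5% CO2; lysis buffer with saponin/triton/SYBR Green I, o/n RT dark; FI 485/535; norm. to artemisinin (0.29 uM) and DMSO.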
Assay [2] concerns HB3. A digest of the protocol:
as §1

For assay [3], the system named is JCK. A digest of the protocol:
as §1

The subject of assay [4] is N140. Summed up:
as §1

Assay [5] relates to P93_24. Summed up:
as §1

In assay [6] the test system is P94_40. A digest of the protocol:
as §1

Assay [7] has as its system PAD. A digest of the protocol: as §1
Assay [8] has as its system PC15. A digest of the protocol: as §1
The subject of assay [9] is GB4. A digest of the protocol:
as §1

The test system of assay [10] is ICS. Summed up:
as §1
Potency is the fitted concentration of half-maximal effect.

As to `CC1(C)O[C@@H]2C[C@@H]3[C@H]4C[C@@H](F)C5=CC(=O)C=C[C@]5(C)[C@@]4(F)[C@@H](O)C[C@]3(C)[C@]2(C(=O)CO)O1`, the Potency result in [1], in assay [2], in [3], in assay [4], in [5] and in assay [6] was “inactive” throughout. The Potency entry in [7] and in assay [8] was “inactive” each time.

As to `CC=CC1=C(C(=O)O)N2C(=O)[C@H](NC(=O)[C@H](N)c3ccc(O)cc3)[C@@H]2SC1`, the Potency result in assay [1], in assay [9], in [2], in assay [10], in [3] and in assay [4] was “inactive” in each case. In addition, the Potency result in assay [5], in assay [6], in [7] and in [8] was “inactive” each time.

In the case of `Nc1ccn([C@@H]2CS[C@H](CO)O2)c(=O)n1`, the Potency result in assay [1], in assay [9], in assay [2], in assay [10], in [3] and in assay [4] was “inactive” each time. Moreover, the Potency entry in assay [5], in [6], in [7] and in [8] was “inactive” throughout.

Turning to `CCC1=C[C@@H]2CN(C1)Cc1c([nH]c3ccccc13)[C@@](C(=O)OC)(c1cc3c(cc1OC)N(C)[C@@H]1[C@@](O)(C(=O)OC)[C@H](OC(C)=O)[C@]4(CC)C=CCN5CC[C@]31[C@@H]54)C2`, the Potency in assay [9] is 2.13 µM (active); in assay [2], 7.94 µM (active); in assay [10], 3.16 µM (active); in assay [3] it was 14.1 µM (active); in assay [4] it was 1.41 µM (active); in assay [5], 2.24 µM (active). Besides, the Potency is 1.58 µM (active) in assay [6], 2.24 µM (active) in [7] and 7.08 µM (active) in assay [8].

`C[C@H]1C[C@@H]2[C@@H]([C@@H](O)C[C@@]3(C)[C@H]2CC[C@]3(O)C(=O)CO)[C@@]2(C)C=CC(=O)C=C12`: the Potency entry in assay [1], in assay [9], in assay [2], in assay [10], in [3] and in [4] was “inactive” in each case. The Potency entry in assay [5], in assay [6], in assay [7] and in assay [8] was “inactive” each time.

For the compound `Nc1ccc(S(=O)(=O)Nc2ncccn2)cc1`, the Potency result in assay [1], in assay [9], in assay [2], in [10], in assay [3] and in assay [4] was “inactive” each time. Also, the Potency entry in [5], in [6], in assay [7] and in assay [8] was “inactive” throughout.

`CC[C@H]1CN2CCc3cc(OC)c(OC)cc3[C@H]2C[C@@H]1C[C@@H]1NCCc2cc(OC)c(OC)cc21`: the Potency in assay [1] is 0.141 µM (active); in [9], 0.269 µM (active); in [2], 0.316 µM (active); in [10], 0.178 µM (active); in assay [3] it was 0.141 µM (active); in assay [4], 0.316 µM (active). Also, the Potency is 0.282 µM (active) in assay [5], 0.251 µM (active) in assay [6], 0.355 µM (active) in assay [7] and 0.282 µM (active) in assay [8].

In the case of `COC(=O)C1=C(C)NC(C)=C(C(=O)OCCN2CCN(C(c3ccccc3)c3ccccc3)CC2)C1c1cccc([N+](=O)[O-])c1` (stereo not drawn), the Potency in assay [1] is 7.08 µM (active); in assay [9] it was 2.69 µM (active); in [2] it was 3.16 µM (active); in assay [10], 1 µM (active); in assay [3] it was 12.6 µM (active); in assay [4] it was 1.58 µM (active). Also, the Potency in [5] is 2.82 µM (active); in assay [6], 2 µM (active); in assay [7], 3.16 µM (active); in [8], 10 µM (active).

As for `CC(C)(C)NC(=O)[C@H]1CN(Cc2cccnc2)CCN1C[C@@H](O)C[C@@H](Cc1ccccc1)C(=O)N[C@H]1c2ccccc2C[C@H]1O`, the Potency in [9] is 5.36 µM (active); in [5], 14.1 µM (active); in assay [6], 11.2 µM (active). Also, the Potency result in assay [3] is “inactive”.

For the compound `O=C(O)CO.[NH2-].[NH2-].[Pt+2]`, the Potency entry in assay [1], in [9], in assay [2], in [3], in assay [4] and in assay [5] was “inactive” throughout. The Potency entry in assay [6], in assay [7] and in assay [8] was “inactive” throughout.

Consider `COC(=O)C[C@](O)(CCCC(C)(C)O)C(=O)O[C@@H]1C(OC)=C[C@]23CCCN2CCc2cc4c(cc2[C@H]13)OCO4`, for which the Potency in assay [1] was 0.0562 µM (active); in [9], 0.0301 µM (active); in assay [2] it was 0.0282 µM (active); in assay [10], 0.0158 µM (active); in assay [3], 0.0063 µM (active); in assay [4], 0.02 µM (active). The Potency in assay [5] was 0.0282 µM (active); in [6], 0.0158 µM (active); in assay [7], 0.0158 µM (active); in assay [8], 0.0316 µM (active).

For `COc1c(N2C[C@@H]3CCCN[C@H]3C2)c(F)cc2c(=O)c(C(=O)O)cn(C3CC3)c12`, the Potency result in [1], in assay [2], in assay [10], in assay [4], in assay [6] and in [7] was “inactive” each time. For the same compound, the Potency result in assay [8] is “inactive”.

Take `Nc1ccn([C@@H]2O[C@H](CO)[C@H](O)C2(F)F)c(=O)n1`: the Potency is 1.41 µM (active) in [1]; 0.953 µM (active) in [9]; 3.98 µM (active) in assay [2]; 3.98 µM (active) in [10]; 1.12 µM (active) in assay [4]; 0.316 µM (active) in assay [5]. Further, the Potency in [6] is 0.316 µM (active); in assay [7], 0.708 µM (active).

`O=c1[nH]c(=O)n(C2CCCO2)cc1F` (stereo not drawn): the Potency result in [1], in assay [9], in assay [2], in assay [10], in [3] and in assay [4] was “inactive” in each case. Further, the Potency entry in [5], in assay [6], in assay [7] and in [8] was “inactive” in each case.

As for `COc1cc(C(=O)NS(=O)(=O)c2ccccc2C)ccc1Cc1cn(C)c2ccc(NC(=O)OC3CCCC3)cc12`, the Potency result in assay [1], in assay [2], in [3], in [4], in [5] and in [7] was “inactive” throughout. In addition, the Potency result in [8] is “inactive”. Also, the Potency in assay [6] was 12.6 µM (active).

In the case of `CN1c2cc(O)c(N=NC(N)=O)cc2CC1S(=O)(=O)O` (stereo not drawn), the Potency result in assay [1], in assay [9], in [2], in assay [10], in assay [3] and in assay [4] was “inactive” in each case. For the same compound, the Potency result in [5], in assay [6], in assay [7] and in assay [8] was “inactive” throughout.
